Source: PubChem BioAssay (several laboratories)
Rin1 Abl inh: human Rin1-Abl interaction inhibition. P00519+Q13671. hit rate 0.4% among 360,000. inhibition, % at 7.35 µM. TR-FRET Rin1/Abl binding, biochemical; in the data active = inhibition above about 5%, passing the limit was not always enough
Target sequence (P00519 whole entry, looked up): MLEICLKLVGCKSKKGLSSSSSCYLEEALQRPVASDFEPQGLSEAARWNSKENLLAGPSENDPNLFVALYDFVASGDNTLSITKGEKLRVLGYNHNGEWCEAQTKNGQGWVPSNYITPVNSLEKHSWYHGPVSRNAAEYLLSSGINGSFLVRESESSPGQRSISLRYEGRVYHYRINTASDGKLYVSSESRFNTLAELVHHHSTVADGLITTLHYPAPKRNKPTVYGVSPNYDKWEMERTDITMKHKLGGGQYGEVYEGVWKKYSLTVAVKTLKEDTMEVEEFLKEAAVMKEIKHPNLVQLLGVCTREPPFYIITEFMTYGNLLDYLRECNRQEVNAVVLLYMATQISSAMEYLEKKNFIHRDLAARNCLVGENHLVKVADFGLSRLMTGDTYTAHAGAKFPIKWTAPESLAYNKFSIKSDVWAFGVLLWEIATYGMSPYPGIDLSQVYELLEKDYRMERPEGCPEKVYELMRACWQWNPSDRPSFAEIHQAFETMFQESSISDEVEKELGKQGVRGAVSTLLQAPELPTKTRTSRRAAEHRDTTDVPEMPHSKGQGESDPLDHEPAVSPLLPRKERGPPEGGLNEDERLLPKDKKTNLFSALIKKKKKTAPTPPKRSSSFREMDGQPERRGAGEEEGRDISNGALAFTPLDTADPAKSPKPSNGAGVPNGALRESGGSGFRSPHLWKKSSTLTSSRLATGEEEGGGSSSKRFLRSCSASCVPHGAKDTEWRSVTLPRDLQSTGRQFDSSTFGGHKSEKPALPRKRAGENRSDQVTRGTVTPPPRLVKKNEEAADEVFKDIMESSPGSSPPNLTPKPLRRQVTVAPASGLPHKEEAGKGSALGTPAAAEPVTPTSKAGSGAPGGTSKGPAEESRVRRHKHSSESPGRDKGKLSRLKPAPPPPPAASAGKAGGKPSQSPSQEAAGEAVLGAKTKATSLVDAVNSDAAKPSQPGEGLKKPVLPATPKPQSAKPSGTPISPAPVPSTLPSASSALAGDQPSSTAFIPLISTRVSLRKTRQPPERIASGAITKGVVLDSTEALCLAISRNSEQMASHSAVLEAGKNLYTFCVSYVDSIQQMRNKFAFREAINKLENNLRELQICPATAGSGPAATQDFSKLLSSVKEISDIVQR
Target sequence (Q13671 whole entry, looked up): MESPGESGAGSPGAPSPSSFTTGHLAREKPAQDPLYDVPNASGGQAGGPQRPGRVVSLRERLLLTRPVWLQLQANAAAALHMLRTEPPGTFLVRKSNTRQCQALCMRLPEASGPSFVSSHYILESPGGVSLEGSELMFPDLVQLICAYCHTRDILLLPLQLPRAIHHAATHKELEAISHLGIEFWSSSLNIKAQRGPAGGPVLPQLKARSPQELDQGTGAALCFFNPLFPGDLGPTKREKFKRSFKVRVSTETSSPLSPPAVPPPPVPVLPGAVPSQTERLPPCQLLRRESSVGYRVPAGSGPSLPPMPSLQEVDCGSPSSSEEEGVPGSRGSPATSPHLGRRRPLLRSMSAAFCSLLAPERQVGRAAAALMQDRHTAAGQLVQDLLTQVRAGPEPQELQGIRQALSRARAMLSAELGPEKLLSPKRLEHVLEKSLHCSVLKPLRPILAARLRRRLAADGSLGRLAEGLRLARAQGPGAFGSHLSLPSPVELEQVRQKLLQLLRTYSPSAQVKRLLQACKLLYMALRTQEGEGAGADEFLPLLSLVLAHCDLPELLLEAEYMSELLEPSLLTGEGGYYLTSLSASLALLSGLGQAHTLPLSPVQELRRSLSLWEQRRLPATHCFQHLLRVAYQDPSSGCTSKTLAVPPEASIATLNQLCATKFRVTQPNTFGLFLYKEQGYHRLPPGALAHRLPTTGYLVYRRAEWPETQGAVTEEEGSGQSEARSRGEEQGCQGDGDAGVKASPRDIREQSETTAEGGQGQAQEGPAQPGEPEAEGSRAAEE
HGIII-sPLA2 inh: Inhibits HGIII-sPLA2 liposome hydrolysis, primary screen | AID 743126 | Q9NZ20 | QFRET BODIPY PC-A2 liposome hydrolysis, fluorescence | hit rate 0.56% among 370,000 | inhibition, % at 12.2 µM;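 active = inhibition above mean plus 3 SD of compounds lying within the high and low control bounds, cut at about 19% in these data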;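 note: 0% = median of test compound wells and 100% = no enzyme DMSO wells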
AI-2 QS modul: modulators of Vibrio harveyi AI-2 quorum sensing system | Vibrio harveyi JMH597 AI-2 luminescence/OD600 ratio, 9 h; active compounds read low; strain lacks LuxN and CqsS sensors; 0 = neutral-control median | activity change, % at 7.5 µM | hit rate 0.4% among 300,000; in the data active = activity change below about -75%, passing the limit was not always enough;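 note: luminescence divided by OD600 gain over 9 h not by final OD600 alone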
ARNT-TACC3 inh: disruptors of human ARNT/TACC3 interaction; Q9Y6A5; hit rate 0.66% among 390,000; AlphaScreen His-ARNT PAS-B/GST-TACC3 binding, luminescence; TACC3 fragment carries E629A point mutation; inhibition, % at 9.99 µM;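 active = mean inhibition of replicates at least 50% and at least half of replicates each reaching 50%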;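 note: 0% = complete ARNT plus TACC3 wells and 100% = ARNT alone without TACC3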
hGIII sPLA2 conf: human GIII-sPLA2 inhibition, confirmation; shares compounds with HGIII-sPLA2 inh; recombinant hGIII-sPLA2, BODIPY PC-A2 QFRET fluorescence; inhibition, % at 12.2 µM; hit rate 34% among 2,000; AID 743280;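 active = mean inhibition across triplicates above the hit cutoff set in the earlier primary screen, cut at about 19% in these data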;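 note: 0% = enzyme with DMSO and 100% = DMSO wells lacking enzyme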
BODIPY interf: optically interferes with 535nm fluorescence in sPLA2 counter-screen; hit rate 8.5% among 2,000; BODIPY FL product fluorescence interference, QFRET; shares compounds with HGIII-sPLA2 inh; inhibition, % at 12.2 µM;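 active = average inhibition above the solvent-only control mean plus 3 SD, cut at about 6% in these data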;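 note: 0% = DMSO with substrate plus product and 100% = DMSO with substrate alone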
BODIPY interf DR: 535nm optical interference dose response, HGIII-sPLA2 counter-screen | shares compounds with HGIII-sPLA2 inh | BODIPY FL product fluorescence interference, cell-free | IC50, µM | 240 tested, under 10 active | AID 743455;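 active = IC50 at or below 10 µM; inactive = IC50 above 10 µM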
Active calls of the source: *; ? = inconclusive; . = no result given. The list is not random: actives were taken first. Their share in the collection is about 1.5%.

SMILES | Rin1 Abl inh | HGIII-sPLA2 inh | AI-2 QS modul | ARNT-TACC3 inh | hGIII sPLA2 conf | BODIPY interf | others
CC(C)(C)c1ccc(C(=O)NCC(=O)NNC(=O)c2ccccc2O)cc1 | 2 | 21* | 24 | -2 | 13 | -5
CCCCn1c(SCc2nc(N)nc(N3CCCCC3)n2)nc2c1c(=O)n(C)c(=O)n2C | -3 | 21* | 18 | -3 | 4 | -32
O=C(NC1CCC1)[C@H]1[C@H](CO)[C@H]2Cn3c(ccc(-c4ccc(F)cc4)c3=O)[C@H]2N1Cc1ccccn1 | . | . | . | -1 | . | .
COc1ccccc1N(C)S(=O)(=O)c1ccc(C(=O)NNC(=O)c2ccccc2O)cc1 | 0 | 20* | . | . | 2 | 1
CC(=O)[C@@H]1[C@@H]2C(=O)N(c3ccc(F)c(Cl)c3)C(=O)[C@@H]2C2c3ccccc3C=CN21 (stereo partly drawn) | . | -8 | 17 | . | . | .
CC(=O)Nc1ccc(NC(=O)C(Cc2ccccc2)NC(=O)C2CCC(C)CC2)cc1 (stereo not drawn) | -2 | 25* | 3 | 2 | 10 | -13
COC(=O)c1c(Sc2ccccc2)c2ccccc2n1C | -3 | 20* | 3 | -4 | 1 | -4
COc1ccc(NC(=S)N(Cc2ccc(N(C)C)cc2)Cc2ccco2)cc1 | -2 | 22* | 18 | 10 | 10 | -7
COc1cccc(Nc2nc(C(N)CO)cs2)n1 (stereo not drawn) | -4 | 21* | . | . | 12 | -6
O=C1OC(c2ccccc2)/C(=C(/O)c2ccc(Cl)cc2)C1=O (stereo not drawn) | 4 | 22* | 5 | -16 | -39 | -3
FC(F)(F)c1cnc(NNC(=S)Nc2cccnc2)c(Cl)c1 | 2 | 20* | 30 | 31 | 33* | 1 | BODIPY interf DR=>122
Cc1cc(=O)[nH]c(SCC(=O)N2CCCC2)n1 | -1 | 20* | . | -4 | 0 | -7
C[C@@H]1CN([C@H](C)CO)C(=O)Cc2cc(NC(=O)Nc3ccc(C(F)(F)F)cc3)ccc2O[C@@H]1CN(C)Cc1ccc(C(F)(F)F)cc1 | . | . | . | 7 | . | .
CN1CCN(c2nc(-c3ccc(Br)cc3)nnc2-c2ccccc2)CC1 | 0 | -7 | 12 | 14 | . | .
CCC(=O)N(C)C[C@H]1Oc2ncc(/C=C/c3ccccc3)cc2C(=O)N([C@H](C)CO)C[C@@H]1C | . | . | . | -4 | . | .
Cc1c(NC(=S)N/N=C\c2ccccc2O)c(=O)n(-c2ccccc2)n1C | -3 | 34* | 9 | 66* | 11 | -2
O=C1N/C(=N\N=C\c2cccs2)SC1Cc1cccc(Cl)c1Cl (stereo not drawn) | 0 | 20* | 21 | -5 | -11 | -3
CCNC(=O)C[C@H]1CC[C@H]2[C@@H](COc3ccc(NC(=O)Nc4ccccc4OC)cc3C(=O)N2C)O1 | . | . | . | 7 | . | .
COc1ccc(S(=O)(=O)N[C@H]2CC[C@@H](CCNC(=O)CN3CCOCC3)O[C@H]2CO)cc1 | . | . | . | -15 | . | .
C[C@H](CO)N1C[C@H](C)[C@@H](CN(C)C(=O)c2ccccn2)Oc2ncc(C#Cc3ccccn3)cc2C1=O | . | . | . | 4 | . | .
CN(C1=C(N2CCOCC2)C(=O)c2ccccc2C1=O)c1ccccc1 | -9 | 25* | 11 | 60* | 44* | 2 | BODIPY interf DR=>122
CC1(C(=O)Nc2ccc(Cl)cc2)Cc2c(-c3cccc(C(N)=O)c3)ccnc2O1 (stereo not drawn) | -3 | -5 | . | . | . | .
Cc1ccc(NC(=S)NNC(=O)CSc2nnc(-c3ccc(C)cc3)n2C2CCCCC2)cc1 | . | 24* | . | . | 18 | -10
CC(=O)NC(c1cccc([N+](=O)[O-])c1)c1ccc2cccnc2c1O (stereo not drawn) | 4 | 0 | ? | 21 | . | .
C[C@H]1CN([C@@H](C)CO)S(=O)(=O)c2ccc(Br)cc2O[C@H]1CN(C)S(=O)(=O)c1ccc(F)cc1 | . | . | . | -7 | . | .
SMILES | Rin1 Abl inh | HGIII-sPLA2 inh | AI-2 QS modul | ARNT-TACC3 inh | hGIII sPLA2 conf | BODIPY interf | others
CC(=O)Cc1cc(=O)c2c(C)cc(O)c(C3OC(CO)C(O)C(O)C3O)c2o1 (stereo not drawn) | -2 | 2 | 2 | 0 | . | .
Cc1ccc(C)c(NC(=S)NCc2ccccc2)c1 | 1 | 13 | -5 | 3 | . | .
Cc1c(O)c2c(=O)n(-c3ccccc3)c(-c3ccccc3)cc2oc1=O | 0 | 20* | 31 | -6 | 7 | -5
CC(C)C(=O)N1CC[C@H]2[C@H](CCCN2Cc2ccc(F)cc2)C1 | . | 22* | . | . | -4 | -9
C=CCN1C(=O)c2ccc(C(=O)OCC(=O)Nc3ccccc3OC)cc2C1=O | 0 | 20* | . | . | -2 | -4
O=C(Cc1ccc(NC2=NC3CS(=O)(=O)CC3S2)cc1)NCc1ccccc1 (stereo not drawn) | -1 | 13 | 26 | -3 | . | .
CC(=O)c1cccc(NC(=O)C2=CN3CCS(=O)(=O)N=C3C=C2)c1 | 0 | 20* | . | -4 | -5 | -7
COc1cccc(CNC(=O)C[C@H]2C=C[C@H](NC(=O)C3CCC3)[C@H](CO)O2)c1 | . | . | . | 1 | . | .
C[C@@H]1CN([C@@H](C)CO)C(=O)c2cc(NC(=O)c3ccncc3)ccc2O[C@@H](C)CCCCO[C@H]1CN(C)C(=O)CCCN(C)C | . | . | . | -12 | . | .
CCC(=O)N1C[C@H](C)[C@H](OC)CN(C)C(=O)c2ccc(NC(=O)c3ccc(F)cc3)cc2OC[C@@H]1C | . | . | . | -2 | . | .
C=CCN1C(=O)/C(=C2/Sc3ccc(OC)cc3N2C)SC1=Nc1ccccc1 | 2 | 94* | 23 | -4 | 4 | -4
CCCN1[C@@H]2c3ccc(C4=CCCCC4)c(=O)n3C[C@@H]2[C@@H](CO)[C@@H]1C(=O)NCCCN(C)C | . | . | . | 1 | . | .
N#CC12C(=O)NC(=O)C1(C#N)C21CCCC1 (stereo not drawn) | 2 | 22* | . | -3 | -3 | -6
COc1cccc(NC(=O)CN2C(=O)NC3(CCCC3)C2=O)c1 | 3 | 2 | 17 | 7 | . | .
C/C(=N/NS(=O)(=O)c1ccc(C)cc1)c1ccc(NC(=O)C(F)(F)F)cc1 | 1 | 22* | 7 | -10 | 3 | 0
CCNC(=S)NNC(=O)c1c(Cl)c(C)nn1C | 0 | 21* | 13 | -2 | 9 | -4
O=C(COC(=O)c1cc(Cl)ccc1[N+](=O)[O-])Nc1cccc2ccccc12 | -1 | -7 | 8 | -9 | . | .
Cc1cc(Br)ccc1NC(=O)CNC(=O)CN(C)Cc1nc2ccccc2c(=O)[nH]1 | 2 | 25* | 0 | 2 | 16 | -16
CNc1ncnc2c1ncn2[C@H]1CN(Cc2ccc(Cl)cc2)C[C@@H](CO)O1 | -1 | 0 | . | . | . | .
C=CCNc1ncnc2c1ncn2[C@H]1CN(Cc2ccco2)C[C@@H](CO)O1 | 0 | 6 | . | . | . | .
